Only some compounds are listed: those with a hit (about 8% of all), similar ones and a draw of the others.
KB-V1 cytotox – KB-V1 MDR subline cytotoxicity; KB-V1 MDR cells viability, CellTiter-Glo, 72 h; Potency, µM (highest dose often 46.1 µM), actives largely listed as cytotoxic; hit rate 3.4% among 400,000; AID 1347076; also: nearly all actives have a fitted effect of over 60% in size
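KB-V1 MDR subline cells in DMEM (phenol-red free, 10% FBS) exposed to compounds in qHTS concentration series for 72 h at 37 degrees C. Viability read by CellTiter-Glo luminescence; concentration-effect curves fitted after normalization and correction.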
HT1080 IDH1KD tx – kills HT-1080 cells with IDH1 knockdown | AID 686971 | hit rate 2% among 360,000 | HT-1080 IDH1 knockdown viability, ATP luminescence, 48 h | Potency, µM (highest dose often 46.1 µM), hits mostly cytotoxic
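% activity derives from luminescence (CellTiter-Glo), normalised to DMSO and no-cell wells. HT-1080-IDH1KD cells, 750/well, had 48 h compound exposure at 37 °C.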
HT1080NT lethal – kills 2HG-producing HT-1080-NT fibrosarcoma cells. HT-1080-NT fibrosarcoma viability, CellTiter-Glo ATP luminescence, 48 h. Potency, µM (doses to about 46.1 µM), hits mostly cytotoxic. hit rate 1.6% among 360,000. AID 686970;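 also: NT is the 2HG producing partner of a matched IDH1 knockdown line; nearly all actives have a fitted effect of over 55% in size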
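HT-1080-NT; 750 cells/well; 5% FBS RPMI; 48 h compound, 37 degrees C; CellTiter-Glo luminescence; curve fitting and curve-class assignment.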
MCF10A rerep – inducers of DNA re-replication in MCF 10A breast cells. hit rate 2.9% among 350,000. Potency, µM (series often up to 46.1 µM), most hits filed as activators. MCF 10A DNA re-replication, Hoechst nuclear intensity, 48 h; also: nearly all actives have a fitted effect of over 50% in size
SW480 rereplic – inducers of DNA re-replication in SW480 colon cancer cells | Potency, µM (top dose mostly 46.1 µM), usual class: activators | hit rate 1.8% among 340,000 | SW480 DNA re-replication, Hoechst DNA content imaging, 48 h; also: nearly all actives have a fitted effect of over 55% in size
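Readout is total intensity of Hoechst-stained nuclei, excited at 405 nm and collected at 500-530 nm. Compound treatment lasted 48 hr at 37 C in 5% CO2 before staining.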
KB-3-1 tox – kills parental KB-3-1 adenocarcinoma cells. KB-3-1 viability, CellTiter-Glo ATP luminescence, 72 h. Potency, µM (highest dose often 46.1 µM), actives largely listed as cytotoxic. hit rate 1.4% among 400,000. AID 1347075; also: nearly all actives have a fitted effect of over 60% in size
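Luminescent ATP read-out (CellTiter-Glo) measures survival of drug-naive KB-3-1 cells after 72 h compound exposure at 37 °C. Titration series was screened from lowest to highest concentration, with DMSO vehicle plates as background controls.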
A number is an active result; [ ] = dose if it differs, or a comment. Calls follow the shape of the dose curve; as a rule, active = well fitted curve in the direction sought with a large enough effect; inconclusive = small, poorly fitted or top-dose-only effect, or another doubt; inactive = no such curve, though single readings can be large; an effect the other way counts as inactive or inconclusive.

CC(=O)c1c(O)c2ccccc2n(C)c1=O was read as KB-V1 cytotox inactive, HT1080 IDH1KD tx inactive, HT1080NT lethal inactive, MCF10A rerep inactive, SW480 rereplic inactive and KB-3-1 tox inactive.
For CC(=NNC(=S)N1CCC1)c1ccccn1 the results were KB-V1 cytotox inconclusive, HT1080 IDH1KD tx inconclusive, HT1080NT lethal inactive, MCF10A rerep inconclusive, SW480 rereplic inactive and KB-3-1 tox inconclusive.
`CC(C)(C)c1ccc(OCC(=O)NNC(=S)NC(=O)c2ccccc2[N+](=O)[O-])c(Br)c1` gave KB-V1 cytotox inconclusive, HT1080 IDH1KD tx 18.4µM, HT1080NT lethal inconclusive, MCF10A rerep 20.6µM, SW480 rereplic inconclusive and KB-3-1 tox inconclusive.
For NS(=O)(=O)c1ccc(N/N=C2/CCCCC2C2CCCCC2)c([N+](=O)[O-])c1 (centres undefined) the results were KB-V1 cytotox inactive, HT1080 IDH1KD tx inconclusive, HT1080NT lethal 18µM, MCF10A rerep 12µM, SW480 rereplic inconclusive and KB-3-1 tox inconclusive.
COc1ccc(-c2c[n+](CC(=O)c3ccccc3)c3n2CCCCC3)cc1 was read as KB-V1 cytotox inactive, HT1080 IDH1KD tx inconclusive, HT1080NT lethal inconclusive, MCF10A rerep inactive, SW480 rereplic inactive and KB-3-1 tox inconclusive.
Screening CCOC(=O)C1=C(O)/C(=C/c2ccc(-c3ccccc3C(=O)O)o2)SC1=Nc1ccc(C)cc1 returned KB-V1 cytotox inactive, HT1080 IDH1KD tx inactive, HT1080NT lethal inactive, MCF10A rerep 13µM, SW480 rereplic inconclusive and KB-3-1 tox inactive.
For COc1cc(/C=N/Nc2nc(Nc3ccc(C)cc3)nc(-n3nc(C)cc3C)n2)cc(OC)c1OC the results were KB-V1 cytotox inconclusive, HT1080 IDH1KD tx 2.8µM, HT1080NT lethal 4.5µM, MCF10A rerep inconclusive, SW480 rereplic 13µM and KB-3-1 tox inactive.
Cc1ccc(OCCCCn2c(CCNC(=O)C3CCCCC3)nc3ccccc32)cc1 was read as KB-V1 cytotox inactive and KB-3-1 tox inactive.
For CN(Cc1cc(Cl)cc(Cl)c1O)Cc1c(O)ccc2ccccc12 the results were KB-V1 cytotox inactive, HT1080 IDH1KD tx inconclusive, HT1080NT lethal inactive, MCF10A rerep 23µM, SW480 rereplic inconclusive and KB-3-1 tox inactive.
Screening O=C(NC1(C(F)(F)F)N=C(c2ccccc2)N(Cc2ccccc2)C1=O)c1ccc(F)cc1 (centres undefined) returned KB-V1 cytotox inactive and KB-3-1 tox inactive.
`Cn1c(COc2ccc(Br)cc2)nnc1SC1CCc2ccccc2C1=O` (centres undefined) gave KB-V1 cytotox 16µM, HT1080 IDH1KD tx inactive, HT1080NT lethal inactive, MCF10A rerep inconclusive and KB-3-1 tox inconclusive.
Screening CCc1nnc(NC(=O)CSc2nnc3c(C)cc4c(C)ccc(C)c4n23)s1 returned KB-V1 cytotox inactive, HT1080 IDH1KD tx 6.51µM, HT1080NT lethal 5.8µM, MCF10A rerep 9.2µM, SW480 rereplic inconclusive and KB-3-1 tox 4.11µM.
COc1ccc(/C=N/NC(=O)C(C)n2cnc3ccccc3c2=O)cc1 (centres undefined) was read as KB-V1 cytotox inactive, HT1080 IDH1KD tx inactive, HT1080NT lethal inactive, MCF10A rerep inactive, SW480 rereplic inactive and KB-3-1 tox inactive.
For Cc1ccc2cc(C#N)c(N3CCCN(C(=O)C4CCCO4)CC3)nc2c1C (centres undefined) the results were KB-V1 cytotox inconclusive, HT1080 IDH1KD tx inactive, HT1080NT lethal inactive, MCF10A rerep 21µM, SW480 rereplic inactive and KB-3-1 tox inactive.
`CCOC(=O)N1CCC(NC(=O)c2cc(COc3ccc(F)cc3Cl)on2)CC1` gave KB-V1 cytotox inactive, HT1080 IDH1KD tx inactive, HT1080NT lethal inactive, MCF10A rerep inactive, SW480 rereplic inactive and KB-3-1 tox inactive.
`CN(C)c1cccc(NC(=O)c2ccco2)c1` gave KB-V1 cytotox inactive, HT1080 IDH1KD tx inactive, HT1080NT lethal inactive, MCF10A rerep inactive, SW480 rereplic inactive and KB-3-1 tox inactive.
O=C1C=C(c2c(O)ccc3ccccc23)c2ccccc2C1=O was read as KB-V1 cytotox inactive, HT1080 IDH1KD tx inconclusive, HT1080NT lethal 7.3µM, MCF10A rerep inactive, SW480 rereplic 18µM and KB-3-1 tox inconclusive.
`COc1cc(/C=N/N=C(/N)c2nonc2N)cc(Br)c1OCc1cccc(C)c1` gave KB-V1 cytotox inactive, HT1080 IDH1KD tx inconclusive, HT1080NT lethal inconclusive, MCF10A rerep inconclusive, SW480 rereplic inactive and KB-3-1 tox inactive.
Screening COc1ccc(-c2cc3nc(C)c(CCC(=O)N4CCN(c5ccc(F)cc5)CC4)c(C)n3n2)c(OC)c1 returned KB-V1 cytotox inactive and KB-3-1 tox inactive.
For CCOC(=O)c1c(C)[nH]c(C)c1C(=O)CSc1nc2ccccc2c(=O)n1-c1ccc(CC)cc1 the results were KB-V1 cytotox 7.3µM, HT1080 IDH1KD tx inactive, HT1080NT lethal inactive, MCF10A rerep inconclusive, SW480 rereplic inactive and KB-3-1 tox 23µM.
CCOC(=O)COc1ccc(CC)cc1C(=O)c1ccn2nc(-c3ccccc3)cc2n1 was read as KB-V1 cytotox inactive and KB-3-1 tox inactive.
Screening O=C(Nc1nnc(CSCc2ccc(Cl)cc2)s1)c1cccc([N+](=O)[O-])c1 returned KB-V1 cytotox inactive, HT1080 IDH1KD tx inactive, HT1080NT lethal inactive, MCF10A rerep inactive, SW480 rereplic inactive and KB-3-1 tox inactive.
For O=C(Nc1cc(Cl)ccc1Cl)c1cc(S(=O)(=O)N2CCCc3ccccc32)ccc1F the results were KB-V1 cytotox inactive and KB-3-1 tox inactive.
For CCn1c2ccccc2c2cc(/C=N/O)ccc21 the results were KB-V1 cytotox 12µM, HT1080 IDH1KD tx inactive, HT1080NT lethal inactive, MCF10A rerep inactive, SW480 rereplic 4.1µM and KB-3-1 tox inactive.
For O=S(=O)(NCC(Nc1ccccc1)c1ccccc1)c1ccc(Cl)cc1 (centres undefined) the results were KB-V1 cytotox 21µM, HT1080 IDH1KD tx inactive, HT1080NT lethal inactive, MCF10A rerep inconclusive, SW480 rereplic inconclusive and KB-3-1 tox inactive.
`NCC(=O)c1c[nH]c2ccccc12` gave KB-V1 cytotox inactive and KB-3-1 tox inactive.
`COc1ccc(CNC(=O)c2cccc3c(-c4cnn(C)c4)coc23)cc1OC` gave KB-V1 cytotox inactive, HT1080 IDH1KD tx inconclusive, HT1080NT lethal 23µM and KB-3-1 tox inactive.
Screening CC(C)(C)c1ccc(/C=C/C(=O)N2CCCCC2)cc1 returned KB-V1 cytotox inactive, HT1080 IDH1KD tx inactive, HT1080NT lethal inactive, MCF10A rerep inconclusive, SW480 rereplic inactive and KB-3-1 tox inactive.
For CC1CCN(S(=O)(=O)c2cc(C(=O)NCCc3ccccc3)n(C)c2)CC1 the results were KB-V1 cytotox inactive and KB-3-1 tox inactive.

Screens (PubChem BioAssay)
